In ChEMBL document CHEMBL2218924, “A broad activity screen in support of a chemogenomic map for kinase signalling research and drug discovery” (Biochem J, 2013):

Columns and labels:
[1] = target: Vascular endothelial growth factor receptor 3 (Homo sapiens) (UniProt P35916); conditions: at 10 µM
[2] = target: Macrophage colony-stimulating factor 1 receptor (Homo sapiens) (UniProt P07333); conditions: at 1 µM
[3] = target: Macrophage colony-stimulating factor 1 receptor (Homo sapiens) (UniProt P07333); conditions: at 10 µM
[4] = target: Tyrosine-protein kinase Fyn (Homo sapiens) (UniProt P06241); conditions: at 1 µM
[5] = target: Tyrosine-protein kinase Fyn (Homo sapiens) (UniProt P06241); conditions: at 10 µM
[6] = target: T1, Mitogen-activated protein kinase kinase kinase kinase 2 (Homo sapiens) (UniProt Q12851); conditions: at 1 µM
T1 sequence (whole entry): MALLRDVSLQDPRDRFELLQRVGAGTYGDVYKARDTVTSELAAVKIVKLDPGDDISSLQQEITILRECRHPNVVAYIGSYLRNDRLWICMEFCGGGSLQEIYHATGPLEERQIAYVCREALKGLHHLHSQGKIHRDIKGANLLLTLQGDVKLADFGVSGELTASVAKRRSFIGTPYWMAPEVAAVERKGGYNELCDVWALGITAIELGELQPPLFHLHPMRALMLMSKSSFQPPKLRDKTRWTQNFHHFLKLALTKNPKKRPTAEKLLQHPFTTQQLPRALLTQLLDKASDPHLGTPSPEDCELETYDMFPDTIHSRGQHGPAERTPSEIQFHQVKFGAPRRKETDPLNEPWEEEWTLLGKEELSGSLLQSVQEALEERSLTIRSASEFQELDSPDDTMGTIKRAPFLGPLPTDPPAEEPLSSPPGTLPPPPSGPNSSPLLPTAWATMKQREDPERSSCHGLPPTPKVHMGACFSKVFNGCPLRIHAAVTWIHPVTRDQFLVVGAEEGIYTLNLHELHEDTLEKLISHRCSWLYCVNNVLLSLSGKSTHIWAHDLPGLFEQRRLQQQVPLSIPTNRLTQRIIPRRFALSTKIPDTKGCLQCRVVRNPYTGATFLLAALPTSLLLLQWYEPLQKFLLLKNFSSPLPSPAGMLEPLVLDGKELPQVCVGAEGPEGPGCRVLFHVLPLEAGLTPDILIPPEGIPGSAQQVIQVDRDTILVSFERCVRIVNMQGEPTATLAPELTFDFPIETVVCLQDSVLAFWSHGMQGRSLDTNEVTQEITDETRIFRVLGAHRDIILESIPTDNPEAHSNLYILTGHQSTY

[7] = target: T1, Mitogen-activated protein kinase kinase kinase kinase 2 (Homo sapiens); conditions: at 10 µM
[8] = target: G protein-coupled receptor kinase 5 (Homo sapiens) (UniProt P34947); conditions: at 10 µM
[9] = target: G protein-coupled receptor kinase 6 (Homo sapiens) (UniProt P43250); conditions: at 10 µM
[10] = target: T2, Rhodopsin kinase GRK7 (Homo sapiens) (UniProt Q8WTQ7); conditions: at 1 µM
T2 sequence (whole entry): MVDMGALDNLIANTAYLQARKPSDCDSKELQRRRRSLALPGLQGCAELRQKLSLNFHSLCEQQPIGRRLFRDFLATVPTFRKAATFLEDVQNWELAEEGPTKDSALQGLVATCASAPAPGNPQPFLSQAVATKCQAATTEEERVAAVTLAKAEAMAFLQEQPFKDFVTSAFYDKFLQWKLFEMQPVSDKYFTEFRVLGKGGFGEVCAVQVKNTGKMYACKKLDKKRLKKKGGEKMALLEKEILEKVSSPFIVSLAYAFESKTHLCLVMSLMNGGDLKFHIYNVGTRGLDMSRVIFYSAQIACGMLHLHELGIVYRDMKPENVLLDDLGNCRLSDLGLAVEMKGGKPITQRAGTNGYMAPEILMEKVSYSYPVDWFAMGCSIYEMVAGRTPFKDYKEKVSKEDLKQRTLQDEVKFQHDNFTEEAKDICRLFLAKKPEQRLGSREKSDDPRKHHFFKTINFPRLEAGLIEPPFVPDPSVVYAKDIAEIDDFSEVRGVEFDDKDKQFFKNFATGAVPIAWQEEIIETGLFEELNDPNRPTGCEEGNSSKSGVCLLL

[11] = target: T2, Rhodopsin kinase GRK7 (Homo sapiens); conditions: at 10 µM
[12] = target: Glycogen synthase kinase-3 alpha (Homo sapiens) (UniProt P49840); conditions: at 1 µM
[13] = target: Glycogen synthase kinase-3 alpha (Homo sapiens) (UniProt P49840); conditions: at 10 µM
[14] = target: Glycogen synthase kinase-3 beta (Homo sapiens) (UniProt P49841); conditions: at 1 µM
[15] = target: Glycogen synthase kinase-3 beta (Homo sapiens) (UniProt P49841); conditions: at 10 µM
[16] = target: Homeodomain-interacting protein kinase 1 (Homo sapiens) (UniProt Q86Z02); conditions: at 1 µM
[17] = target: Homeodomain-interacting protein kinase 1 (Homo sapiens) (UniProt Q86Z02); conditions: at 10 µM
[18] = target: Homeodomain-interacting protein kinase 2 (Homo sapiens) (UniProt Q9H2X6); conditions: at 1 µM
[19] = target: Homeodomain-interacting protein kinase 2 (Homo sapiens) (UniProt Q9H2X6); conditions: at 10 µM
[20] = target: Homeodomain-interacting protein kinase 3 (Homo sapiens) (UniProt Q9H422); conditions: at 1 µM
Sequence of Homeodomain-interacting protein kinase 3 (Homo sapiens) (Q9H422 whole entry, looked up): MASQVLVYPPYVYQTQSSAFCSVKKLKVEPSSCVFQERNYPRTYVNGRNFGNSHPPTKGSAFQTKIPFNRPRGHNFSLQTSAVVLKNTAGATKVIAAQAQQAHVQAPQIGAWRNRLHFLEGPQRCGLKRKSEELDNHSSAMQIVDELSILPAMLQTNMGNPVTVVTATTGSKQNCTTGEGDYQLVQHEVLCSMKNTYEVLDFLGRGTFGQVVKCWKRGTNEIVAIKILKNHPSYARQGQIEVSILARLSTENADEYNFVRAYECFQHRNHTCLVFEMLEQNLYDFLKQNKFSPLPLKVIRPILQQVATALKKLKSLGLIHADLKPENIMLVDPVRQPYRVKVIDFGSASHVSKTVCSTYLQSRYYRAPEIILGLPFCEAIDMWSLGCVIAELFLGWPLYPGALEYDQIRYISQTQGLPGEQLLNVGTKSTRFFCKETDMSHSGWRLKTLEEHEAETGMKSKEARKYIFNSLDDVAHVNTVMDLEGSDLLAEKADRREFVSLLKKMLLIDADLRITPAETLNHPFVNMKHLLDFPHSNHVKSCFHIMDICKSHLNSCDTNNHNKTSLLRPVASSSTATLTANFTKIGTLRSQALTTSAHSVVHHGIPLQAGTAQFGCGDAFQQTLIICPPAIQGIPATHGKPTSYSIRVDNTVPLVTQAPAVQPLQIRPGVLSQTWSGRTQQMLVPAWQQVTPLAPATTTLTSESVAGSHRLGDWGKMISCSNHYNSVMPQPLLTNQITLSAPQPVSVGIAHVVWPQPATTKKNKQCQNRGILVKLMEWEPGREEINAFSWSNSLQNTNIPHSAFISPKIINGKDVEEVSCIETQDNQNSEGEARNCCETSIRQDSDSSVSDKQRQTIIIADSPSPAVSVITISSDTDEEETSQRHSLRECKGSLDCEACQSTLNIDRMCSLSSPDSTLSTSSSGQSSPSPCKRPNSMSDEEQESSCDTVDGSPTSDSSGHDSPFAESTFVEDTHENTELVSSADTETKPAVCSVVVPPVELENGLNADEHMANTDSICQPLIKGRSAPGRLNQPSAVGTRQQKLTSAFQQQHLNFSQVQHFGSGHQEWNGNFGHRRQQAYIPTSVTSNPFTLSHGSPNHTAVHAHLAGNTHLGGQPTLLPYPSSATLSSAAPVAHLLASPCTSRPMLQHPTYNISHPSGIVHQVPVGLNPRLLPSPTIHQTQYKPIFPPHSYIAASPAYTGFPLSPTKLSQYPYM

Sequence of Macrophage colony-stimulating factor 1 receptor (Homo sapiens) (P07333 whole entry): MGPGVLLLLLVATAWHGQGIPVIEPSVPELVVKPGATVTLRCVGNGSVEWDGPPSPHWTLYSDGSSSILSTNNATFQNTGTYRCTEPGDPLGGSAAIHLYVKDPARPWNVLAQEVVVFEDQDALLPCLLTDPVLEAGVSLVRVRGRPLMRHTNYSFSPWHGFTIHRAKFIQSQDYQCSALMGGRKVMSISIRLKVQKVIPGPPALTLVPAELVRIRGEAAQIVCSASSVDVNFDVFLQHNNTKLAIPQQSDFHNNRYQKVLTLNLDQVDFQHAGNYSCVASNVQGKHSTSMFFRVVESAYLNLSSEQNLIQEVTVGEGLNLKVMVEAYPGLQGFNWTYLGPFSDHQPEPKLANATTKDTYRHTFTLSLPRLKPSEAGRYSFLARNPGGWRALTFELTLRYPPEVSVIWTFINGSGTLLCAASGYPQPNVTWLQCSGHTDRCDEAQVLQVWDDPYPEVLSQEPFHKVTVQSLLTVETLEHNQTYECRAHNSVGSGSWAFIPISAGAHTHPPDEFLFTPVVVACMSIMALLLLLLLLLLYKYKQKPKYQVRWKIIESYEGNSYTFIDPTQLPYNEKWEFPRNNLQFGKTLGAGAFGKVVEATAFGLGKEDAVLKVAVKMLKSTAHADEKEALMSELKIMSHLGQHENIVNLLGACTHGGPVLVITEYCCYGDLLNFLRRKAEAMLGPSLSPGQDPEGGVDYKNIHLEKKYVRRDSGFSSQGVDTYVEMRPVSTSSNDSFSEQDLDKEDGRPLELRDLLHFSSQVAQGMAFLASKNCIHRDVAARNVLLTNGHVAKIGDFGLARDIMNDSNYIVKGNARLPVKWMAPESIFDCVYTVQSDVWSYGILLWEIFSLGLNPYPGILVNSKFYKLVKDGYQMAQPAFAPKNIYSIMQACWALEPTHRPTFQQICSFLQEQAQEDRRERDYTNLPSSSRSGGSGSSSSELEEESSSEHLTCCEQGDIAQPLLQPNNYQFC
Sequence of Homeodomain-interacting protein kinase 2 (Homo sapiens) (Q9H2X6 whole entry, looked up): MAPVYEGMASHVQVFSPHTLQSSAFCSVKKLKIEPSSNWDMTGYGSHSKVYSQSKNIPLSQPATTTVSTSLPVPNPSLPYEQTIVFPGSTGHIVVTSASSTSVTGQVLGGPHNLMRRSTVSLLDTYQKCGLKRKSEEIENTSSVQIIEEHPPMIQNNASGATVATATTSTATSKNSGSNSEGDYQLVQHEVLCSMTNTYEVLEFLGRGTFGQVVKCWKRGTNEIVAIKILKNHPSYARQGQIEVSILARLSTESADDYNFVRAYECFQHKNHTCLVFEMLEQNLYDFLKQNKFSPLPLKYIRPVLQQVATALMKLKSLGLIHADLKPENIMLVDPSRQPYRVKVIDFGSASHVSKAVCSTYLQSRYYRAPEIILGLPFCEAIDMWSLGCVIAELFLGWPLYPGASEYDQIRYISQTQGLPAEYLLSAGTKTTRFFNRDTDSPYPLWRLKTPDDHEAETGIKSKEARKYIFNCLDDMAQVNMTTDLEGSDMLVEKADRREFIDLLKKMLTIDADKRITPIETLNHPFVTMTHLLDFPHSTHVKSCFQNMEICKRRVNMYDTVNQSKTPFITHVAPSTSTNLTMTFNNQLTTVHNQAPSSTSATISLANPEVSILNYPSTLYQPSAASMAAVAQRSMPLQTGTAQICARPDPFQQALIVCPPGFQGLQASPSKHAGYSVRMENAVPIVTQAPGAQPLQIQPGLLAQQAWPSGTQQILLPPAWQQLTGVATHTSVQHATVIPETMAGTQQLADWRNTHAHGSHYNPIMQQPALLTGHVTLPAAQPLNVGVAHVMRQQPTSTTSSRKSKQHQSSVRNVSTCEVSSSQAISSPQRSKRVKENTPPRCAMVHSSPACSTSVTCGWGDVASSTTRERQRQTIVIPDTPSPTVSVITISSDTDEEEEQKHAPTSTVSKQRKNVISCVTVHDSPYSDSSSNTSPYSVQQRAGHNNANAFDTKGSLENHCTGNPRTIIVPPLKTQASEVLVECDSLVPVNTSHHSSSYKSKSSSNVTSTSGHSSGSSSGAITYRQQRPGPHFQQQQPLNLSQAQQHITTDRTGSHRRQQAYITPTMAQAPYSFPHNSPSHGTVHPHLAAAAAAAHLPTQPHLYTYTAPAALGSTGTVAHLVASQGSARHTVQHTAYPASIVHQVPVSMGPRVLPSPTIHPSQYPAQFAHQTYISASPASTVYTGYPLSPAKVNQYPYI
Sequence of Vascular endothelial growth factor receptor 3 (Homo sapiens) (P35916 whole entry): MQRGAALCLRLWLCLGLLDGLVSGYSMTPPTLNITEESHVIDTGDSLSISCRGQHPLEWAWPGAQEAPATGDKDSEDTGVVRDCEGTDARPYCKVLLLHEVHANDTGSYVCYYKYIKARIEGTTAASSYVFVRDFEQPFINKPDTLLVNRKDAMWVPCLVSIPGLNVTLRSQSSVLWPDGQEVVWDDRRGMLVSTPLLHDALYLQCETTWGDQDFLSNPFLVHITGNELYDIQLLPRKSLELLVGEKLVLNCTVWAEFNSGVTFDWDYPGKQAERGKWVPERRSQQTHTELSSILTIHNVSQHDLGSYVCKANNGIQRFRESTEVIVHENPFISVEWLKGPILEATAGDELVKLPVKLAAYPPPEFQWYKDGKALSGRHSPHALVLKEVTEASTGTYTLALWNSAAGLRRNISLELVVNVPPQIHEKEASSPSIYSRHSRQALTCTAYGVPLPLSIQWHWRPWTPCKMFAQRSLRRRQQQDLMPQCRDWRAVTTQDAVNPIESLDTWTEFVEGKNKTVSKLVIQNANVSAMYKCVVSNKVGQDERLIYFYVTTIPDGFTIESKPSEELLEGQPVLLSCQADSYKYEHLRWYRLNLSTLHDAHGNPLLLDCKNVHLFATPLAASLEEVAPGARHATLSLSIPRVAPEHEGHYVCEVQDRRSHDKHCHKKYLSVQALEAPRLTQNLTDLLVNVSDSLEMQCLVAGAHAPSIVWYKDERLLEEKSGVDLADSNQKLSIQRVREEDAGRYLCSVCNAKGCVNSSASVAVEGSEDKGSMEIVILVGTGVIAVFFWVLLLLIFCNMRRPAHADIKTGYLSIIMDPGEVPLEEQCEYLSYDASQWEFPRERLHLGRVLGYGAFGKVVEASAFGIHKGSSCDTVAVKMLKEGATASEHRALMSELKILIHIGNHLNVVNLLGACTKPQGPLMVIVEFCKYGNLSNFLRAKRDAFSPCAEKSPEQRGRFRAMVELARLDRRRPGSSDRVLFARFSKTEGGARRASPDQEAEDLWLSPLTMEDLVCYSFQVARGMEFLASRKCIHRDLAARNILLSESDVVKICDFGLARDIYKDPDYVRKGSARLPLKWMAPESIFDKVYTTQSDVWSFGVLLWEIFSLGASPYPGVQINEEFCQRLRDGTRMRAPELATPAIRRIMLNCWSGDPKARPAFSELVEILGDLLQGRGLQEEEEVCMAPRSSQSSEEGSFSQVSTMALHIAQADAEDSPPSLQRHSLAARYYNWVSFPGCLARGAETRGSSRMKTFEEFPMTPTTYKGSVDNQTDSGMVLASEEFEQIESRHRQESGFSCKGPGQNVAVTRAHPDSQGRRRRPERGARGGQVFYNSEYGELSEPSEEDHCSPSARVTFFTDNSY

Compound	residual activity [1] [%]	residual activity [2] [%]	residual activity [3] [%]	residual activity [4] [%]	residual activity [5] [%]	residual activity [6] [%]	residual activity [7] [%]	residual activity [8] [%]	residual activity [9] [%]	residual activity [10] [%]	residual activity [11] [%]	residual activity [12] [%]	residual activity [13] [%]	residual activity [14] [%]	residual activity [15] [%]	residual activity [16] [%]	residual activity [17] [%]	residual activity [18] [%]	residual activity [19] [%]	residual activity [20] [%]
NC(=O)c1ccc2[nH]c(-c3ccc(Oc4ccc(Cl)cc4)cc3)nc2c1	22	84	59	78	86	44	10	88	80	89	77	101	86	105	130	104	96	98	100	92
C[C@@H](N)[C@H]1CC[C@H](C(=O)Nc2ccncc2)CC1	104	98	110	111	112	–	88	90	106	97	89	75	68	105	84	102	109	103	101	91
N#Cc1cnc2cnc(NCc3cccnc3)cc2c1Nc1ccc(F)c(Cl)c1	2	58	60	87	74	–	3	91	–	120	94	46	39	62	42	–	–	94	84	–
O=[N+]([O-])c1ccc(-c2nc(-c3ccc(F)cc3)c(-c3ccncc3)[nH]2)cc1	71	81	54	82	70	99	91	105	94	108	92	99	84	73	83	111	–	107	100	110
O=C1Nc2ccc(Br)cc2/C1=C\c1cc2c([nH]1)CCCC2	1	11	3	–	–	24	42	100	–	–	–	113	122	–	–	–	99	82	–	97
Cc1ccc(S(=O)(=O)/C=C/C#N)cc1	89	84	89	88	100	90	89	101	94	95	90	115	102	117	121	104	90	101	96	103
c1ccc(-c2n[nH]cc2-c2ccnc3ccccc23)nc1	10	71	76	94	22	43	27	103	87	93	87	–	–	85	–	98	105	98	101	100
Cc1cc(Nc2nc(-c3ccccc3)nc3ccccc23)n[nH]1	1	4	0	2	-2	38	6	–	65	55	14	9	3	20	10	95	35	64	13	–
COc1cc2ncnc(Nc3ccc(NC(=O)c4ccccc4)cc3)c2cc1OC	14	84	79	100	48	–	70	89	94	110	95	–	–	97	104	102	97	99	87	101
Cn1cnc2cc3c(Nc4cccc(Br)c4)ncnc3cc21	8	94	37	67	34	86	70	93	96	100	86	103	105	102	82	96	105	102	92	95
Nc1ccc2ncnc(NCCc3ccc(Oc4ccccc4)cc3)c2c1	6	72	–	75	66	72	68	97	95	110	88	94	89	103	119	115	97	77	70	92
Cc1cccc(-c2[nH]c(C(C)(C)C)nc2-c2ccc3c(c2)OCO3)n1	90	–	–	105	93	96	83	103	87	97	97	–	–	104	93	93	102	97	96	–
Cc1cncc2cccc(S(=O)(=O)N3CCCN(C(=O)CN)C[C@H]3C)c12	51	73	78	93	78	82	46	68	51	79	28	–	–	–	–	94	–	–	–	–
COc1cc2ncc(-c3ccccc3)nc2cc1OC	17	30	7	–	84	96	90	–	91	–	–	–	–	93	138	–	–	96	97	100
Nc1cccc(-c2cc3c(Oc4cccc(O)c4)ncnc3[nH]2)c1	0	3	-1	0	-2	42	8	93	93	92	91	27	3	22	6	–	–	95	54	–
CCC(=O)Nc1ccc2ncnc(Nc3cccc(Br)c3)c2c1	65	94	61	85	67	77	69	93	83	96	86	125	142	108	96	98	105	104	103	92
